# A selection: hits, their analogues and other compounds. The true share with any hit is near 19%.
# TDP1 cell CPT – DT40-hTDP1 cell growth loss with CPT | chicken DT40 Tdp1-/-;hTDP1 cells + 20 nM CPT, ATP luminescence, 48 h | Potency, µM (series often up to 46.2 µM), for the others: at the top dose activity change, negative = growth inhibition, most hits filed as inhibitors | 420,000 tested, 12% active | AID 686979; also: potency is read from the fitted curve at half-maximal effect; % is scaled to controls: 0 for no effect and ±100 for the full control effect; nearly all actives have a fitted effect of over 55% in size
#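 Chicken DT40 Tdp1-/- cells complemented with human TDP1, 400 cells/well, exposed to compounds plus 20 nM camptothecin for at least 48 h at 37 C; viability read as ATP content by CellTiter-Glo luminescence.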
# DT40 TDP1 no CPT – qHTS for Inhibitors of human tyrosyl-DNA phosphodiesterase 1 (TDP1): qHTS in cells in absence of CPT | Potency, µM (top dose mostly 46.2 µM), for the others: at the highest dose activity change, negative = growth inhibition, most hits filed as inhibitors | DT40 Tdp1-/- hTDP1 cells, no CPT, ATP luminescence, 48 h | 420,000 tested, 15% active; also: potency is read from the fitted curve at half-maximal effect; % is scaled to controls: 0 for no effect and ±100 for the full control effect; nearly all actives have a fitted effect of over 55% in size
#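 Chicken DT40 Tdp1-/- cells stably complemented with human TDP1 were seeded at 400 cells/well with DMSO in place of 20 nM camptothecin. After compound pinning, cells grew at least 48 hr at 37 °C; viability read by CellTiter-Glo luminescence.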
# S-ASM inh – inhibitors of human secretory acid sphingomyelinase | Potency, µM (titrated, usually from 57.5 µM), inactives show at the top dose activity change, negative = inhibition, actives largely listed as inhibitors | 340,000 tested, 0.006% active | placental ASM, HMU-PC fluorogenic substrate, 60 min | P17405; also: potency is read from the fitted curve at half-maximal effect
# Target sequence (P17405 47-631 limits assumed): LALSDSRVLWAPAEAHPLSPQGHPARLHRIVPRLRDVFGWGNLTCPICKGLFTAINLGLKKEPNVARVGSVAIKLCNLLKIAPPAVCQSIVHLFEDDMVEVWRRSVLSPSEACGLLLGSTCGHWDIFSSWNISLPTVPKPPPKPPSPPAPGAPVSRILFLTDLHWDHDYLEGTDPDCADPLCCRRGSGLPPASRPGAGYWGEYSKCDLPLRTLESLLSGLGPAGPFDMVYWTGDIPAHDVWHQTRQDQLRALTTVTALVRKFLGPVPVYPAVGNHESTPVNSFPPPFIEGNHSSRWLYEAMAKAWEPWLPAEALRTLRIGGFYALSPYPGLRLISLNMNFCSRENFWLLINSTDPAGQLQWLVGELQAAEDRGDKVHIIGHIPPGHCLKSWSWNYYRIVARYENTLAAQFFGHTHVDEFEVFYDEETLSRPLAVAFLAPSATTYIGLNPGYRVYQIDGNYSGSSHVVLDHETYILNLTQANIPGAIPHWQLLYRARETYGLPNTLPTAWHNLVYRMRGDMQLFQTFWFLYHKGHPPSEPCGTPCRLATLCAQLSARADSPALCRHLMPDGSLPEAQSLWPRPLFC
#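 HMU-PC0 cleavage (9 uM final) by human placental ASM, 60 min at 37 °C following 10 min compound exposure at RT; stopped at pH 10, fluorescence Ex 386/Em 447 nm.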
# IL-1B inflam inh – inhibitors of inflammasome signaling (IL-1 beta secretion); THP-1 LPS/ATP IL-1B secretion, AlphaLISA, 16 h; stronger effect = lower value; activity change, % at 57.5 µM; 360,000 tested, 4.7% active; AID 743279; in the data active = activity change below about -50%; inconclusive = mostly about -30% to -49%; also: % is scaled to controls: 0 for no effect and ±100 for the full control effect
#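 THP-1 cells pretreated 1 hr with compounds (up to 57.5 uM final), then stimulated with LPS (250 ng/mL final) plus ATP (1.25 mM final); secreted IL-1B measured by AlphaLISA after 16 hr, decreased signal indicating inhibition.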
# HepG2 tox – HepG2 cytotoxicity, counter-screen for TGF-b inhibitors; HepG2 CAGA-GFP viability, ATP luminescence, 18 h; Potency, µM (titrated, usually from 46.1 µM), inactives show at the top dose activity change, negative = cytotoxicity, usual class: cytotoxic; 410,000 tested, 0.76% active; AID 588856; also: potency is read from the fitted curve at half-maximal effect
#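 HepG2 CAGA-GFP cells (1000/well, DMEM with 1% FBS) received compound, then TGF-beta at 500 pg/mL final, and were incubated 18 hours at 37 degrees C. Viability was read by CellTiter-Glo luminescence. Media-only wells were set as complete cell-killing and DMSO as no toxicity.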
# TGFb inhibitor – TGF-b pathway inhibition | HepG2 CAGA-GFP TGF-b/SMAD3 reporter, GFP fluorescence, 18 h; TGF-beta stimulated, 500 pg/mL final | Potency, µM (series often up to 46.1 µM), without a hit: at the top dose activity, negative = inhibition, most hits filed as inhibitors | 410,000 tested, 1.2% active | AID 588855; also: potency is read from the fitted curve at half-maximal effect; % is scaled to controls: 0 for no effect and ±100 for the full control effect; nearly all actives have a fitted effect of over 65% in size
#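 Inhibition of TGF-beta-driven CAGA-GFP reporter expression in HEPG2 cells is measured by cellular GFP fluorescence after 18 h stimulation with 500 pg/mL recombinant TGF-beta in 1% FBS medium at 37 degrees C.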
# Numbers without * were called inactive; i = inactive; ? = inconclusive; · = no result shown. Unless noted, calls follow the shape of the dose curve; as a rule, active = well fitted curve in the direction sought with a large enough effect; inconclusive = small, poorly fitted or top-dose-only effect, or another doubt; inactive = no such curve, though single readings can be large; an effect the other way counts as inactive or inconclusive.
SMILES,TDP1 cell CPT,DT40 TDP1 no CPT,S-ASM inh,IL-1B inflam inh,HepG2 tox,TGFb inhibitor
Cc1ccc(N2CCN(C(=O)NCc3noc4ccc(C)cc34)CC2)c(C)c1,?,?,·,·,-16%,?
CCCSc1ncc(Cl)c(C(=O)N(Cc2ccc(N(C)C)cc2)C2CCS(=O)(=O)C2)n1 (stereo unspecified),?,?,·,·,-8%,·
CCOC(=O)Cc1ccc(NC(=O)N(C(C)C)C2CCN(C(C)=O)CC2)cc1,1%,-2%,·,·,13%,-19%
COC(=O)[C@@]12CCCCN1[C@H](c1ccc(-c3cccc(Cl)c3)c(OC)c1)[C@@H]1C(=O)N(C)C(=O)[C@@H]12,?,21µM*,-11%,?,-20%,?
CCN(CC)S(=O)(=O)c1cc(-c2nnc(-c3ccc(Br)cc3)o2)ccc1Br,15µM*,9.2µM*,-2%,?,-3%,3%
COc1cc(/C=N/NC(=O)c2cccnc2)ccc1OS(=O)(=O)c1cc(C)ccc1C,?,23µM*,-12%,-76*,-38%,-19%
N#Cc1cc(-c2ccccc2)nc(N2CCNCC2)n1,-5%,?,4%,-12,16%,0%
CCOC(=O)C1=C[C@@H](C2CCCC2)N(S(=O)(=O)c2ccc([N+](=O)[O-])cc2)[C@H]1c1ccccc1,21µM*,12µM*,·,24,-22%,?
CC1CCCN(C(=O)c2ccc3c(=O)n(C4CCCC4)c(=S)[nH]c3c2)C1 (stereo unspecified),21µM*,?,-10%,-16,-2%,?
COc1cc(Cl)ccc1NC(=S)N(CCN1CCOCC1)C1CCN(C(C)=O)CC1,-13%,-7%,4%,0,14%,14%
CCC(=O)N1CCC1(C)C(=O)Nc1cnc2ccccc2c1 (stereo unspecified),-9%,-19%,·,3,-1%,6%
CCOc1ccc(OCCCC(=O)N2CCN(S(=O)(=O)c3ccccc3C#N)CC2)cc1,?,?,-6%,-52*,-24%,-5%
C=CCC(=O)N1CCCC(CO)(Cc2ccc(F)cc2F)C1 (stereo unspecified),-18%,-9%,-2%,-18,-1%,6%
COC(=O)c1c(-c2ccc(Br)cc2)noc1N,-16%,-20%,0%,-20,-16%,-12%
COc1ccc(OC)c(CCNC(=O)c2ccc(CS(=O)Cc3cccc(Cl)c3)o2)c1 (stereo unspecified),23µM*,21µM*,-2%,-7,-13%,?
COc1ccc(C2C=CC(=O)CC2)c(OC)c1 (stereo unspecified),?,?,·,-76*,·,·
Cc1cccc2sc(N3CCN(C(=O)c4cccs4)CC3)nc12,-15%,-28%,-5%,-78*,1%,-9%
O=C(Nc1ccnn1C1CCN(CCCc2ccccc2)CC1)c1ccccc1,-6%,-11%,0%,-16,-14%,2%
CN(C)S(=O)(=O)c1ccc(N2CCCC2)c(C(=O)Nc2nc3ccccc3s2)c1,?,?,3%,?,10%,?
CCn1c(C(=O)NCc2ccccc2)cc2sc(Cl)cc21,?,?,·,·,-31%,?
O=C(O/C(=C/c1ccccc1)C(F)(F)F)c1ccccc1,5%,-1%,-1%,4,1%,13%
Cc1cc(C)c2c(N)c(C(=O)Nc3cccc(C)c3C)sc2n1,?,16µM*,i,18,-2%,21%
CCCSS/C(CCO)=C(\C)N(C=O)Cc1cnc(C)nc1N,5.3µM*,3µM*,·,·,·,·
Cc1c(/C=N\NC(=O)c2c[nH]c3ccccc23)cnn1C,-2%,-12%,1%,7,-9%,-1%
O=C1NC(=S)S/C1=C/c1ccc(OC(=O)c2ccco2)cc1,?,-8%,1%,?,11%,28%
SMILES,TDP1 cell CPT,DT40 TDP1 no CPT,S-ASM inh,IL-1B inflam inh,HepG2 tox,TGFb inhibitor
C=CCn1c(=NC(=O)C2COc3ccccc3O2)sc2cccc(OC)c21 (stereo unspecified),?,23µM*,-11%,0,-60%,-25%
COc1cccc(CSc2nc3n(n2)C(CC(C)C)C(C(=O)Nc2ccccc2OC)=C(C)N3)c1 (stereo unspecified),18µM*,13µM*,·,·,0%,-14%
O=C(Cn1c(=O)nc(-c2ccccc2)c2ccccc21)N1CCN(c2ccc(F)cc2)CC1,17%,-20%,·,·,4%,9%
CCOc1ccc(-n2nc3ccc(NC(=O)Cc4ccccc4)cc3n2)cc1,3.7µM*,3.7µM*,·,·,-93%,?
O=C(Nc1cccc(Cl)c1)Nc1ccc2nccnc2c1,?,?,53%,?,-35%,?
Cc1ccccc1N(CC(=O)Nc1ccccc1C(=O)NCc1ccco1)S(=O)(=O)c1ccccc1,?,16µM*,-1%,-3,0%,0%
CCC1CC(/C(C)=N/NC(N)=O)OC1=O (stereo unspecified),4%,0%,0%,7,2%,-5%
COc1ccc(NS(=O)(=O)c2ccc(-c3coc(C)n3)cc2)cc1,?,-25%,-4%,11,-15%,-7%
O=C(NC1CCCC1)C(c1ccncc1)N(C(=O)c1ccco1)c1ccc(F)c(Cl)c1 (stereo unspecified),-6%,-10%,0%,?,-23%,-1%
CCN1CCN(C(=O)/C=C/c2ccc(C(C)C)cc2)CC1,-2%,-26%,-2%,-3,-2%,11%
COc1cc(NC(=O)c2cc([N+](=O)[O-])ccc2NC(=O)CNCc2ccccn2)cc(OC)c1,2%,?,-2%,93,-3%,?
COCCn1c(=O)c(CCc2ccccc2)nc2cnc(Oc3ccc(OC)cc3)nc21,-7%,-19%,·,·,·,·
CC(C)c1ccccc1OCC(=O)Nc1cc(S(=O)(=O)N2CCOCC2)ccc1N1CCCC1,?,15µM*,-8%,-56*,6%,?
C=CC[C@H]1C(C(=O)OCC)=CC[C@@H](c2ccccc2)N1S(=O)(=O)c1ccc(C)cc1,?,?,·,40,-25%,?
c1ccc(Cc2nn3c(COc4ccccc4)nnc3s2)cc1,?,18µM*,-2%,-6,-20%,-1%
CCC(=O)c1ccc(N2CCN(C(=O)c3cccs3)CC2)c(F)c1,?,21µM*,4%,7,-15%,-19%
